The values that follow come from PubChem BioAssay.

The assay concerns Lefty1. The experiment in a line: Lefty1 binders on small-molecule microarrays, primary screen, biochemical, small-molecule microarray, 635/667 nm fluorescence (AID 1139). To be noted: small-molecule microarray binding, fluorescence 635/667; higher = more signal.
Take `CC(C)[C@@H](OCc1ccccc1)[C@H](C)C=NOC[C@@H](O)COCc1ccco1`: the composite z-score is -0.801.

In turn, `CC(C)(C)N1C(=O)[C@H]2[C@H]3[C@H](O)C=CC(=O)[C@@H]3CC[C@H]2C1=O` yielded a composite z-score of 0.461.

`CCOC(=O)[C@H](CC(C)C)NC(=O)CCC1CC(OC(=O)NCc2cccc3ccccc23)CC2(CCCC(COC(=O)NCCOC)O2)O1` (some centres not stated) came in with a composite z-score of 0.436.

`Cc1ccc(S(=O)(=O)n2c3ccccc3c3nnc(C(=O)c4ccccc4)nc32)cc1` yielded a composite z-score of 0.0671.

For the compound `CCN1C(=O)[C@H]2[C@H]3[C@H](O)[C@H](O)CC(=NOC[C@H]4O[C@H](c5ccccc5)C=C[C@@H]4Oc4ccc(OC)cc4)[C@@H]3CC[C@H]2C1=O`, the composite z-score amounted to 1.19.

On to `Cc1cc2c(c(=O)o1)[C@@H](O)[C@H]1O[C@H]1C2=O`, for which the composite z-score is 1.32.

`C#CCCCON=C1C[C@@H](O)[C@@H](O)[C@@H]2[C@@H]3C(=O)N(c4cccc(Oc5ccccc5)c4)C(=O)[C@@H]3CC[C@H]12` returned a composite z-score of -0.275.

With `CC(CCN1CCc2nc(-c3ccccc3)c(-c3ccccc3)cc2C1)=NOC[C@@H](O)[C@H]1O[C@@H]2OC(C)(C)O[C@@H]2[C@H]1O`, the composite z-score amounted to 1.07.

As to `CC(CCN1CCc2nc(-c3ccccc3)c(-c3ccccc3)cc2C1)=NOC[C@@H](O)COCc1ccco1`, the composite z-score worked out at 1.03.

`CSCC[C@@H]1NC(=O)CC=C[C@@H](C)COC(=O)[C@@H](C)COC1=O` registered a composite z-score of -0.0168.

Compound `CC(=O)Nc1ccc([C@@H]2N[C@H](C(=O)O)CC[C@H]2C)cc1` registered a composite z-score of 0.701.

`C#CCCCON=C1[C@H]2CCn3c(=O)n(-c4ccccc4)c(=O)n3[C@H]2[C@H](O)[C@@H]2O[C@H]12` came in with a composite z-score of 0.66.
